Source: PubChem BioAssay (EPA / NIEHS)
Some compounds were tested as several samples or in several runs, with calls that do not always agree. Activity calls are given as the source filed them. The calls were made as follows: active = hit-call score of the fitted dose curve at least 0.9, where 1 is the maximum; inactive = score below 0.9.

Test: ATG_DR4_LXR_CIS: Attagene CIS-FACTORIAL HepG2 Assay for human Liver X Receptor (LXR), DR4 submotif (AID 2282929)
Settings: HepG2 Attagene DR4 cis-reporter, mRNA transcription; actives raise or lower the signal
Description: ATG_CIS is a cell-based, multiplexed-readout assay that uses HepG2, a human liver cell line, with measurements taken at 24 hours after chemical dosing in a 24-well plate.ATG_DR4_LXR_CIS is one of 52 assay component(s) measured or calculated from the ATG_CIS assay. It is designed to make measurements of mRNA induction, a form of inducible reporter, as detected with fluorescence intensity signals by Reverse transcription polymerase chain reaction (RT-PCR) and Capillary electrophoresis technology.Data from the assay component ATG_DR4_LXR_CIS was analyzed into 1 assay endpoint. This assay endpoint, ATG_DR4_LXR_CIS, was analyzed with bidirectional fitting relative to DMSO as the negative control and baseline of activity. Using a type of inducible reporter, measures of mRNA for gain or loss-of-signal activity can be used to understand the reporter gene at the transcription factor-level as they relate to the gene NR1H2 and NR1H3. Furthermore, this assay endpoint can be referred to as a primary readout, because this assay has produced multiple assay endpoints where this one serves a reporter gene function. To generalize the intended target to other relatable targets, this assay endpoint is annotated to the nuclear receptor intended target family, where the subfamily is non-steroidal.
Human liver HepG2 cells are transiently transfected with multiple reporter transcription units (MRTUs) in 6-well plates using FuGene 6 reagent (Roche; 3 ml FuGene/1 mg DNA). The MRTU constructs are regulated by a cis-regulating element (promoter). […] A major difference between the CIS and TRANS system is that in CIS activities of endogenous TFs are measured, whereas the TRANS assay evaluates changes in activities of exogenous, chimeric NR-Gal4 proteins. […] At the end of 24 hour incubation, total RNA was isolated using TriZol reagent (Invitrogen). The isolated RNA is then reverse-transcribed using oligo(dT) primer and Mo-MLV reverse transcriptase (Invitrogen) with DNAse I (Ambion) treatment for 30 min. The one-tenth of the produced cDNA was amplified by PCR using Taq DNA polymerase (Invitrogen) and two reporter sequence-specific primers. The PCR products were fluorescently labeled by primer extension with 6-arboxyfluorescein (6-FAM) 5'-labeled reporter sequence-specific primer (2 min at 95 C, 20 s at 68 C and 10 min at 72 C) and these products were digested with 5U of HpaI (New England Biolabs) for 2h at 37 C. The fragments were purified using Qiaquick PCR columns (Qiagen), analyzed on an ABI 3130xL genetic analyzer (Applied Biosystems) with peak positions identified by using a set of X-rhodamine (ROX)-labeled MapMarker1000 molecular weight standards (BioVentures). The raw capillary electrophoresis data was processed using Attagraph software (Attagene).
With `COc1ccc(C(=CC(=O)N2CCOCC2)c2ccc(Cl)cc2)cc1OC` the outcome was “inactive”. In the case of `CCCSP(=O)(OCC)SCCC`, the outcome is reported as “inactive”. In the case of `COP(=O)(OC)C(O)C(Cl)(Cl)Cl` (stereo not given), the outcome is reported as “inactive”. In the case of `CCOP(=S)(OCC)Oc1cc(C)nc(C(C)C)n1`, the AC50 is reported as 50 µM (active). With `CN(C)C(=O)Nc1cccc(C(F)(F)F)c1` the outcome was “inactive”. For `N#CSCSC#N`, the outcome was “inactive”. For `COc1cccc(C(=O)NN(C(=O)c2cc(C)cc(C)c2)C(C)(C)C)c1C`, the AC50 was 50 µM (active). In the case of `CCCSP(=O)(OCC)Oc1ccc(Br)cc1Cl` (stereo not given), the outcome is reported as “inactive”. In the case of `CCC(CC)Nc1c([N+](=O)[O-])cc(C)c(C)c1[N+](=O)[O-]`, the AC50 is reported as 37.9 µM (active). For `FC(F)C(F)(F)OCC(Cn1cncn1)c1ccc(Cl)cc1Cl` (stereo not given), the AC50 was 50 µM (active). With `O=[N+]([O-])c1cc(C(F)(F)F)c(Cl)c([N+](=O)[O-])c1Nc1ncc(C(F)(F)F)cc1Cl` the outcome was “inactive” and the AC50 was 11.1 µM (active). With `Cc1ccn2nc(S(=O)(=O)Nc3c(F)cccc3F)nc2n1` the outcome was “inactive”. In the case of `O=C(O)c1cc(Oc2ccc(C(F)(F)F)cc2Cl)ccc1[N+](=O)[O-]`, the outcome is reported as “inactive”. For `CCc1cnc(C2=NC(C)(C(C)C)C(=O)N2)c(C(=O)O)c1` (stereo not given), the outcome was “inactive”. With `CCCCN(CC)c1c([N+](=O)[O-])cc(C(F)(F)F)cc1[N+](=O)[O-]` the outcome was “inactive”. In the case of `Nc1nc(N)nc(NC2CC2)n1`, the outcome is reported as “inactive”. For `CCc1cccc(CC)c1N(COC)C(=O)CCl`, the outcome was “inactive”. In the case of `CNC(=O)ON=C(C)SC`, the outcome is reported as “inactive”. With `CCOC(=O)COc1cc(-c2nn(C)c(OC(F)F)c2Cl)c(F)cc1Cl` the outcome was “inactive”. For `CC1(C(=O)Nc2ccc(O)c(Cl)c2Cl)CCCCC1`, the outcome was “inactive”. In the case of `CC(C)=CC1C(C(=O)OCN2C(=O)C3=C(CCCC3)C2=O)C1(C)C` (stereo not given), the AC50 is reported as 73.6 µM (active). With `CCOP(=S)(OCC)SCCSCC` the outcome was “inactive”. In the case of `CCOP(=O)(SC(C)CC)N1CCSC1=O` (stereo not given), the outcome is reported as “inactive”. With `C[N+]1(C)CCCCC1` the outcome was “inactive”. With `Cc1cc(C2CC2)nc(Nc2ccccc2)n1` the outcome was “inactive”. For `CCOP(=S)(OCC)Oc1ccc2c(C)c(Cl)c(=O)oc2c1`, the outcome was “inactive”. In the case of `Nc1c(Cl)cc([N+](=O)[O-])cc1Cl`, the outcome is reported as “inactive”. For `CCc1cccc(C)c1N(C(=O)CCl)C(C)COC` (stereo not given), the AC50 was 32.1 µM (active). For `CN(C)NC(=O)CCC(=O)O`, the outcome was “inactive”. In the case of `CCNc1nc(Cl)nc(NC(C)(C)C#N)n1`, the outcome is reported as “inactive”. For `CC(C1CC1)C(O)(Cn1cncn1)c1ccc(Cl)cc1` (stereo not given), the AC50 was 11.3 µM (active). With `CCOP(=S)(OCC)Oc1ccc([N+](=O)[O-])cc1` the outcome was “inactive”. For `CC(Oc1cccc(Cl)c1)C(=O)O` (stereo not given), the outcome was “inactive”. In the case of `CNc1cnn(-c2cccc(C(F)(F)F)c2)c(=O)c1Cl`, the outcome is reported as “inactive”. With `S=C1NCCN1` the outcome was “inactive”. With `CON=C(C(=O)OC)c1ccccc1CON=C(C)c1cccc(C(F)(F)F)c1` the AC50 was 24 µM (active). With `CN(C)[C@@H]1C(=O)C(C(N)=O)=C(O)[C@@]2(O)C(=O)C3=C(O)c4c(O)cccc4[C@@](C)(O)[C@H]3[C@H](O)[C@@H]12` the outcome was “inactive”. With `CCC(=NOC/C=C/Cl)C1=C(O)CC(C2CCOCC2)CC1=O` (stereo not given) the outcome was “inactive”. In the case of `CCOC(=O)CC(SP(=O)(OC)OC)C(=O)OCC` (stereo not given), the outcome is reported as “inactive”.
